Screen size: about 1,200 compounds; about 480 (40%) were called active. The rule behind the calls is not given here. So high a share suggests a set chosen from earlier hits. Only a sample is shown. Entries with a potency or affinity are not part of this list.
assay: HepG2 cell cytotoxicity, dose response, cytotoxicity control, CellTiter-Glo luminescence, cherry-pick, set 2 (AID 743395); conditions: HepG2 viability, CellTiter-Glo ATP luminescence, 72 h; series mostly up to 26 µM; activity change, negative = cytotoxicity: at the top concentration;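 note: 0% = neutral control wells and -100% = positive control wells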

| SMILES | activity change, negative = cytotoxicity |
| --- | --- |
| COc1ccc2c(c1)c(CC(=O)OCC(=O)O)c(C)n2C(=O)c1ccc(Cl)cc1 | -10.6% (inactive) |
| Cc1ccc(S(=O)(=O)N2CCN(C(=O)COC(=O)/C=C/c3ccc(Cl)cc3)CC2)c(C)c1 | 5.43% (inactive) |
| N#Cc1ncn(C2OC(CO)C(O)C2O)c1N (stereo unspecified) | -7.3% (inactive) |
| Cc1cc(Cl)cc(C)c1OCCn1ccnc1 | 3.36% (inactive) |
| Cc1ccc(NC(=O)COC(=O)CCC2CCCC2)c(Br)c1 | -10.8% (inactive) |
| COc1ccc2c3c([nH]c2c1)[C@@H](CO)N(S(=O)(=O)c1cn(C)cn1)CC31CCN(CC2CCCCC2)CC1 | -1.36% (inactive) |
| CCCC(=O)Nc1ccc2c(c1)C(=O)N(C)C[C@@H](OC)[C@H](C)CN(C(=O)CN1CCOCC1)[C@H](C)CO2 | -4.55% (inactive) |
| Cc1ccc(/C=N/NC(=O)C2COc3ccccc3O2)s1 (stereo unspecified) | -13.9% (inactive) |
| NS(=O)(=O)c1ccc(Cl)c(S(N)(=O)=O)c1 | -3.33% (inactive) |
| CCN(CC)c1ccc(/C=C(/C#N)c2nc3ccc(C)cc3[nH]2)c(OC(C)C)c1 | -32.9% (inactive) |
| Cc1cc(C)c(C(=O)NC2CCCc3c2cnn3-c2cccc(C)c2C)o1 (stereo unspecified) | -9.1% (inactive) |
| CCNC(=S)NNC(=O)CC(C)C | -4.94% (inactive) |
| O=C(/C=C/c1ccco1)NC(=S)Nc1nc(-c2ccc3ccccc3c2)cs1 | -2.42% (inactive) |
| CC(=O)NC(=S)Nc1ccc(NC(=S)NC(=O)/C=C/c2ccco2)cc1 | -3.21% (inactive) |
| CN(C(=O)c1ccccc1C(=O)OCC(=O)Nc1ccc(S(N)(=O)=O)cc1)c1ccccc1 | -17.8% (inactive) |
| CCCCc1nc(Cl)c(CO)n1Cc1ccc(-c2ccccc2-c2nn[nH]n2)cc1 | 6.61% (inactive) |
| COc1cc(NC(=O)COC(=O)c2n[nH]c3ccccc23)c(C)cc1[N+](=O)[O-] | -11.9% (inactive) |
| COCCSc1ccccc1C(=O)Nc1cc([N+](=O)[O-])ccc1OC | -19.6% (inactive) |
| C=CCn1c(SCC(=O)N(C)C2CCS(=O)(=O)C2)nc2ccccc2c1=O (stereo unspecified) | -11.1% (inactive) |
| COC(=O)c1cc2c(=O)c3ccccc3oc2nc1/C=C/N(C)C | 6.84% (inactive) |
| O=C(Cc1ccccn1)NCC[C@@H]1CC[C@H](NC(=O)Nc2ccc(C(F)(F)F)cc2)[C@H](CO)O1 | 2.91% (inactive) |

| SMILES | activity change, negative = cytotoxicity |
| --- | --- |
| CCOC(=O)C1=CN(Cc2ccco2)S(=O)(=O)NC1c1ccc(C(F)(F)F)cc1 (stereo unspecified) | -15% (inactive) |
| Cc1cc(C(=O)CN2C(=O)C(=O)N(Cc3ccccc3)C2=O)c(C)n1Cc1ccccc1 | -8.93% (inactive) |
| CC(C)[N+]1(C)[C@@H]2CC[C@@H]1CC(OC(=O)C(CO)c1ccccc1)C2 (stereo partly specified) | -13.9% (inactive) |
| Cc1noc(C)c1NC(=O)N(C)C[C@H]1Oc2cc(C#CCC3CCCC3)ccc2S(=O)(=O)N([C@@H](C)CO)C[C@@H]1C | -21.9% (inactive) |
| CCC1(C)Cc2ccccc2-c2nc[nH]c(=O)c21 (stereo unspecified) | -19.7% (inactive) |
| O=S(=O)(c1ccc(OCc2ccc(Br)cc2)cc1)N1CCOCC1 | 2.21% (inactive) |
| COc1cc(C(c2sc3nc(C)nn3c2O)N2CCN(c3ccccc3)CC2)cc(OC)c1OC (stereo unspecified) | 20.9% (inactive) |
| Cn1nnnc1N=N/C(=N/Nc1ccccc1)c1ccccc1 | -12.8% (inactive) |
| Cc1cccc(C(=O)NCC(=O)OCC(=O)N(C)CC(=O)Nc2ccccc2Cl)c1 | -8.28% (inactive) |
| C[C@H]1CN([C@@H](C)CO)S(=O)(=O)c2ccc(/C=C/c3ccccc3)cc2O[C@H]1CN(C)Cc1ccccc1 | -32.4% (inactive) |
| COc1ccccc1C#Cc1ccc2c(c1)O[C@H](CN(C)Cc1cccnc1)[C@H](C)CN([C@@H](C)CO)S2(=O)=O | -5.36% (inactive) |
| C[C@@H]1CN([C@H](C)CO)S(=O)(=O)c2ccc(C#Cc3ccccc3F)cc2O[C@H]1CN(C)C(=O)Cc1cccnc1 | 21.9% (inactive) |
| COc1ccccc1C#Cc1ccc2c(c1)O[C@@H](CN(C)Cc1cccnc1)[C@H](C)CN([C@@H](C)CO)S2(=O)=O | 5.01% (inactive) |
| O=C(CNC1CCCCC1)NN=C(c1ccccc1)c1ccccc1 | -17.1% (inactive) |
| O=C(NC1CCCCC1)c1cc(C2CC2)nn1-c1ccccc1 | 2.5% (inactive) |
| Cc1cc(Nc2ccc(Br)cc2)nc2ccccc12 | -20.8% (inactive) |
| CC(=O)Nc1cccc(NC(=O)CN2c3cccc4cccc(c34)S2(=O)=O)c1 | -14% (inactive) |
| CC(=O)Nc1ccc(S(=O)(=O)Nc2cccc(-c3nc4cc(C)ccc4o3)c2)cc1 | -22.7% (inactive) |
| Clc1ccc(Nc2ccc3ccccc3n2)cc1 | -12.5% (inactive) |
| CC(=O)Nc1ccc(S(=O)(=O)N2c3ccccc3C(C)=CC2(C)C)cc1 | -29.7% (inactive) |
| CCC1(C2=CCCCC2)C(=O)NC(=S)N=C1N (stereo unspecified) | -1.67% (inactive) |

| SMILES | activity change, negative = cytotoxicity |
| --- | --- |
| N#Cc1ccc(-c2ccc(C3[C@@H]4CN(C(=O)C5CCC5)C[C@H]3N4)cc2)cc1 (stereo partly specified) | -25.8% (inactive) |
| CCCNC(=O)N1CC2(CN(S(=O)(=O)c3cccc(OC)c3)C2)c2c(n(C)c3cc(OC)ccc23)[C@H]1CO | -5.83% (inactive) |
| Cc1cccc(S(=O)(=O)N2C[C@H]3[C@@H](c4ccccc42)[C@H](CO)N3CC2CCCC2)c1 | -7.41% (inactive) |
| N#Cc1ccc(-c2ccc3c(c2)[C@H]2[C@H](CCN2S(=O)(=O)c2ccccc2F)[C@@H](CO)N3)cc1 | -15.8% (inactive) |
| COc1cccc(-c2ccc([C@H]3[C@@H](CO)N(C(=O)c4ccccn4)[C@H]3C#N)cc2)c1 | -1.97% (inactive) |
| CCOC(=O)/C(=C/C=C1\Sc2cc(C)c(C)cc2N1CC)C(C)=O | -4.04% (inactive) |
| COCC(C)n1c(SCC(=O)N2CC(=O)Nc3ccccc32)nc2ccccc2c1=O (stereo unspecified) | -14.5% (inactive) |
| CCN(CC(=O)Nc1c(F)cccc1F)C(=O)C1CC1 | -0.756% (inactive) |
| CN(c1ccc(OCCOc2ccccc2Cl)cc1)S(=O)(=O)c1ccccc1 | -26.7% (inactive) |
| Cn1c(=O)c(NC2CCCCC2)c2c3c(cccc31)C(=O)c1ccccc1-2 | 5.22% (inactive) |
| O=C1c2cccc3c(N4CCCCC4)ccc(c23)C(=O)N1c1cccc(O)c1 | -8.5% (inactive) |
| Cc1cccc(C(=O)N(Cc2ccco2)c2c(N)n(Cc3ccccc3)c(=O)[nH]c2=O)c1 | -0.07% (inactive) |
| O=C(COC(=O)/C=C/c1ccccc1Cl)NC(=O)NCc1ccccc1 | -17.1% (inactive) |
| CC1CN(S(=O)(=O)c2ccc(C(=O)Nc3ccccc3F)cc2)CC(C)O1 (stereo unspecified) | -17.4% (inactive) |
| COc1ccccc1N(C)S(=O)(=O)c1ccc(C(=O)Nc2nccs2)cc1 | -9.42% (inactive) |
| c1ccc(-c2csc(NC3=NCCCCC3)n2)cc1 | -1.28% (inactive) |
| CCn1c(SCC(=O)N/N=C/c2ccc(O)c(OC)c2)nc2ccccc21 | 0.421% (inactive) |
| CCOc1cc(OCC)c(C(C)=O)cc1OCC | 4.37% (inactive) |
| COc1cccc2c1C(=O)C=C(C)C2=O | -10.7% (inactive) |

From PubChem BioAssay AID743395 (Broad Institute, 2014)
